In article PMC12670160, “A drug-repurposing screen of FDA- and EMA-approved drugs identifies two NF-κB inhibitors active against eumycetoma” (Journal of Antimicrobial Chemotherapy, 2025):
Structures can show the parent of a compound that is named as a salt. Where two headings read alike, the source gives them in different places. Out of some 5,300 compounds screened, about 130 (2.5%) showed an effect of 50% or more. Many of the other results were omitted from the sample, so strong results are more common in it than they were.

Test system: M. mycetomatis strain mm55
Details: primary screen, metabolic activity vs growth control, 96 h, 2 µM, inhibitor
[1] = Madurella mycetomatis metabolic activity at 2µM (%)

COc1ccc(-c2cnc3c(-c4cccc5ncccc45)cnn3c2)cc1 [ONC0002277, chr6494]
% viability [1]: 84.04%

COc1ccccc1OCC(O)CNC(C)C (stereo not drawn) [ONC0003655, moprolol]
% viability: 69.09%

Cl.O=C(c1ccc(-c2ccc(Cl)cc2)o1)N(Cc1ccccn1)c1ccc(N2CCNCC2)cc1 [ONC0002178, mk2in1 hydrochloride]
% viability: 65.24%

Clc1ccc(COC(Cn2ccnc2)c2ccc(Cl)cc2Cl)cc1 (stereo not drawn) [ONC0000666, econazole nitrate]
% viability: 102.4%

O=C1CN(/N=C/c2ccc(-c3ccc([N+](=O)[O-])cc3)o2)C(O)=N1 [ONC0003073, dantrolene]
% viability: 104.9%

CC(C)(C)c1ccc(-c2nc3c(N4CCN(Cc5ccc6nccnc6c5)CC4)cccc3[nH]2)cc1 [ONC0001828, way207024]
% viability: 97.56%

N#C/C(=C1/SCC(c2ccccc2Cl)S1)n1ccnc1 (stereo not drawn) [Lanoconazole]
% viability: 3.92%

CC[C@]1(O)C[C@H]2CN(CCc3c([nH]c4ccccc34)[C@@](C(=O)OC)(c3cc4c(cc3OC)N(C)[C@H]3[C@@](O)(C(N)=O)[C@H](O)[C@]5(CC)C=CCN6CC[C@]43[C@@H]65)C2)C1 [ONC0000288, vindesine sulfate]
% viability: 94.86%

COC(=O)[C@@]12OC[C@]34[C@H]([C@@H](O)[C@@H]1O)[C@@]1(C)CC(=O)C(O)=C(C)[C@@H]1C[C@H]3OC(=O)[C@H](OC(=O)/C=C(\C)C(C)C)[C@@H]24 [ONC0001105, bruceantin]
% viability: 72.53%

CC[C@@H](C(=O)O)C1CC[C@H](C)C([C@@H](C)[C@H](O)[C@H](C)C(=O)[C@H](CC)C2O[C@]3(C=C[C@@H](O)[C@]4(CC[C@@](C)(C5CC[C@](O)(CC)[C@H](C)O5)O4)O3)[C@H](C)C[C@@H]2C)O1 (stereo partly drawn) [ONC0004344, salinomycin procoxacin]
% viability: 144.3%

CC/C(=C(\c1ccc(O)cc1)c1ccc(OCCNC)cc1)c1ccccc1 [ONC0004522, endoxifen hcl]
% viability: 48.7%

Nc1ccc(O)c(C(=O)O)c1 [ONC0002803, mesalamine lialda]
% viability: 82.25%

CCOc1cccc(NC(=O)c2ccc(N3CCCC3)c(C(F)(F)F)c2)c1 [ONC0001854, epptb]
% viability: 85.67%

[N-]=[N+]=N[C@]1(CO)O[C@@H](n2ccc(N)nc2=O)[C@@H](O)[C@@H]1O [ONC0000950, ro9187]
% viability: 66.7%

FC(F)(F)c1ccc(CNc2ccc(Cc3c[nH]c4ncccc34)cn2)cc1 [ONC0002656, plx647]
% viability: 82.24%

CC(=O)N[C@@H](CSSC[C@H](NC(C)=O)C(=O)O)C(=O)O [ONC0002807, nnü¾Œ“ ¼ü¾˜³ ¼diacetyllcystine]
% viability: 85.92%

Fc1ccc(-c2nc(-c3c(F)cccc3F)[nH]c2-c2ccncc2)cc1 [ONC0000887, ta01]
% viability: 46.48%

Nc1ccn([C@@H]2O[C@@](CO)(CCl)[C@@H](O)[C@H]2F)c(=O)n1 [ONC0000939, als8112]
% viability: 44.91%

CN(C)c1ccc(-c2nc3c(N4CCN(CC(=O)Nc5nccs5)CC4)c(Cl)cnc3[nH]2)cc1 [ONC0004963, cct129202]
% viability: 95.03%

CCCCCCCCCCCCCC[C@@H](O)[C@@H](O)[C@@H](N)CO [ONC0003465, phytosphingosine]
% viability: 45.49%

Cc1cc(CCC[C@H](CC(=O)NO)C(=O)N[C@H](C(=O)N[C@H](C)c2ccccc2)C(C)(C)C)ccc1-c1ccccc1 [ONC0002525, uk356618]
% viability: 62.33%

CC(C)(C)c1cc(/C=C(\C#N)C(N)=S)cc(C(C)(C)C)c1O [ONC0005258, tyrphostin ag 879 ag 879]
% viability: 127.6%

Cc1cccc(-c2[nH]c(C(C)(C)C)nc2-c2ccc3c(c2)OCO3)n1 [ONC0005219, sb505124]
% viability: 129%

C[C@H](N)[C@H](O)c1cccc(O)c1 [ONC0003110, metaraminol bitartrate]
% viability: 76.38%

CS(=O)(=O)c1ccc(C2=C(c3ccccc3)C(=O)OC2)cc1 [ONC0001095, rofecoxib]
% viability: 82.56%

CSC[C@H](N)C(=O)O [ONC0003388, smethylcysteine]
% viability: 83.56%

C=C[C@H]1C[N@@]2CC[C@H]1C[C@@H]2[C@@H](O)c1ccnc2ccc(OC)cc12 [ONC0003347, quinidine gluconate]
% viability: 101.1%

C[C@]12C=CC(=O)C=C1CCC1C2[C@@H](O)C[C@@]2(C)C1CC[C@]2(O)C(=O)CO (stereo partly drawn) [ONC0005351, prednisolone]
% viability: 112.6%

C[C@@H](c1ncncc1F)[C@](O)(Cn1cncn1)c1ccc(F)cc1F [Voriconazole]
% viability: 2.12%

O=C1CCCCCCCCCCCCCCO1 [ONC0002133, oxacyclohexadecan2one]
% viability: 71.7%

CN/C(=N/CCSCc1nc[nH]c1C)NC#N [ONC0000657, cimetidine]
% viability: 137.7%

Cc1cccn2c(=O)c(/C=C(\C#N)c3nc4ccccc4s3)c(Oc3ccc(F)cc3)nc12 [ONC0003502, ccg63808]
% viability: 42.44%

CO[C@H]1/C=C/O[C@@]2(C)Oc3c(C)c(O)c4c(O)c(c(/C=N/N5CCN(C)CC5)c(O)c4c3C2=O)NC(=O)/C(C)=C\C=C\[C@H](C)[C@H](O)[C@@H](C)[C@@H](O)[C@@H](C)[C@H](OC(C)=O)[C@@H]1C [ONC0003357, rifampin]
% viability: 107.5%

C=Cc1c(C)c2cc3nc(c(CC(=O)O)c4[nH]c(cc5nc(cc1[nH]2)C(C)=C5CC)c(C)c4C(=O)O)C(CCC(=O)O)C3C (stereo not drawn) [ONC0000409, chlorophyllin chlorin e6]
% viability: 49.9%

Cc1ccc(OC[C@@H](O)[C@H](C)NC(C)C)c2c1CCC2 [ONC0001929, ici118551]
% viability: 52.35%

CS(=O)(=O)c1ccc(-c2cnc(N)c(C(=O)Nc3ccccc3)n2)cc1 [ONC0004547, ve821]
% viability: 76.73%

C[C@]12CC[C@@H]3c4ccc(O)cc4CC[C@H]3[C@@H]1CC[C@@H]2OC(=O)CCC1CCCC1 [ONC0000738, estradiol cypionate]
% viability: 84.11%

Clc1ccc(CSC(Cn2ccnc2)c2ccc(Cl)cc2Cl)cc1 (stereo not drawn) [ONC0000678, sulconazole nitrate]
% viability: 120.3%

Cc1nc2ccc(CN(C)c3ccc(C(=O)N[C@@H](CCC(=O)O)C(=O)O)s3)cc2c(=O)[nH]1 [ONC0004884, raltitrexed tomudex]
% viability: 134.6%

O=C1NC(=O)/C(=C\c2cccc(C(F)(F)F)c2)S1 [ONC0004444, smi4a]
% viability: 130.7%

CNC(=O)c1ccc2c(c1)S(=O)(=O)c1ccccc1C2=O [ONC0002375, bw616u]
% viability: 76.21%

O=C(O)Cc1ccc(CCNS(=O)(=O)c2ccc(Cl)cc2)cc1 [ONC0002194, daltroban]
% viability: 74.66%

CC1(C)S[C@@H]2C(N3C(=O)[C@@H](c4ccccc4)NC3(C)C)C(=O)N2[C@H]1C(=O)O (stereo partly drawn) [ONC0000520, hetacillin potassium]
% viability: 62.89%

N[C@@H](CC(=O)NO)C(=O)O [ONC0005577, lasparaginenhydroxy]
% viability: 46.79%

NCCCCCCCCCCNS(=O)(=O)c1cccc2c(Cl)cccc12 [ONC0002708, a7]
% viability: 47.48%

O=C(O)CCn1c2c(c3ccccc31)C[C@H](NS(=O)(=O)c1ccc(F)cc1)CC2 [ONC0000918, ramatroban]
% viability: 93.57%

C[n+]1cccc(C(=O)O)c1 [ONC0003448, trigonellinehcl]
% viability: 47.48%

CN1CCOC(c2ccccc2)c2ccccc2C1 (stereo not drawn) [ONC0000697, nefopam]
% viability: 116%

COc1cc(N)c(Cl)cc1C(=O)N[C@@H]1CCN(CCCOc2ccc(F)cc2)C[C@@H]1OC (racemic) [ONC0002671, cisapride]
% viability: 79.76%

CN(C)C/C=C/C(=O)Nc1ccc(C(=O)Nc2cccc(Nc3ncc(Cl)c(-c4c[nH]c5ccccc45)n3)c2)cc1 [ONC0002074, thz1]
% viability: 55.81%

O=C1c2ccccc2-c2c(NCCc3ccccc3)c(=O)[nH]c3cccc1c23 [ONC0001816, brd7389]
% viability: 84.69%

CCCCN1[C@@H]2CC[C@H]1C[C@@H](OC(c1ccc(F)cc1)c1ccc(F)cc1)C2 [ONC0003046, jhw007]
% viability: 64.39%

CC12CCC(C(Br)C1=O)C2(C)C (stereo not drawn) [ONC0003727, 3bromocamphor]
% viability: 127.8%

N=C(N)NCCC[C@@H](N)C(=O)O [ONC0004802, larginine hcl]
% viability: 91.52%

Clc1ccc(COC(Cn2ccnc2)c2ccc(Cl)cc2Cl)c(Cl)c1 (stereo not drawn) [Miconazole nitrate]
% viability: 2.05%

O=C(O)Cc1ccc(-c2ccccc2)cc1 [ONC0005558, felbinac]
% viability: 137.1%

C[C@H]1OC(O)[C@H](O)[C@H](O)[C@H]1O (stereo partly drawn) [ONC0004779, l rhamnose monohydrate]
% viability: 103.9%

CSCC[C@H](N)C(=O)O [ONC0005517, lmethionine]
% viability [1]: 102.8%

COc1cc2c(c(OC)c1OC)-c1c(cc3c(c1OC)OCO3)C[C@H](C)[C@@H](C)C2 [ONC0005204, schisandrin b]
% viability: 87.3%

Cc1ncc(C[n+]2csc(CCO[P@](=O)(O)OP(=O)(O)O)c2C)c(N)n1 [ONC0002796, thiamine pyrophosphate chloride]
% viability: 94.34%
